“And” between values parts separate entries of the source, which are not always exact repeats. Identical values can stand only once. Unmarked numbers belong to inactive results. Records with an inconclusive call do not appear. Entries that show only a call come without a potency. The source made the active and inactive calls. Unless noted, the call rests on the fitted dose curve; in most records, active means well fitted curve in the direction sought with a large enough effect in the repeat runs; inconclusive means weak or mixed curves; inactive means no such curve, though single readings can be large; an effect the other way counts as inactive or inconclusive.
Experiments:
[1] = qHTS assay for small molecule agonists of the p53 signaling pathway (AID 651631; calls by dose curve; further: nearly all actives have a fitted effect of over 15% in size; further: potency means the concentration at half of the fitted maximal effect)
In short: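 Read-out is beta-lactamase FRET fluorescence measured 2 h after substrate addition at room temperature, in HCT-116 cells with a p53 response element-driven reporter exposed to compounds for 16 h at 37 °C.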

[2] = qHTS assay for small molecules that induce genotoxicity in human embryonic kidney cells expressing luciferase-tagged ATAD5 (AID 651632); further: nearly all actives have a fitted effect of over 15% in size
In short: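 Luminescent reporter readout, HEK293T ATAD5-luc line: 16 hr drug exposure (37C, 5% CO2) followed by Amplite, 30 min RT.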

[3] = qHTS assay for small molecule agonists of the p53 signaling pathway - cell viability (AID 651633; calls by dose curve; further: nearly all actives have a fitted effect of over 30% in size; further: potency means the concentration at half of the fitted maximal effect)
In short: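 Viability counter-read: CellTiter-Glo luminescence (30 min, room temperature) in the same p53RE-bla plates. These plates had been exposed to compounds for 16 h at 37 C.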

[4] = qHTS assay for small molecules that induce genotoxicity in human embryonic kidney cells expressing luciferase-tagged ATAD5 - cell viability (AID 651634; calls by dose curve; further: nearly all actives have a fitted effect of over 25% in size; further: potency means the concentration at half of the fitted maximal effect)
In short: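 Viability read: CellTiter-Fluor fluorescence, 30 min at 37C. Cells: HEK293T, luciferase-tagged ATAD5. Exposure: 15.5 hr, 37C, 5% CO2, compound or DMSO vehicle.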

[5] = qHTS assay for small molecule disruptors of the mitochondrial membrane potential - cell viability (AID 720634; calls by dose curve; further: nearly all actives have a fitted effect of over 20% in size; further: potency means the concentration at half of the fitted maximal effect)
In short: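 HepG2, 1 hr compound, 37 C. ATP luminescence via CellTiter-Glo, 30 min RT, same well as m-MPI.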

[6] = qHTS assay to test for compound auto fluorescence at 535 nm (green) in HepG2 cells (AID 720675); further: potency means the concentration at half of the fitted maximal effect
[7] = qHTS assay to test for compound auto fluorescence at 460 nm (blue) in HEK293 cells (AID 720678)
In short: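 HEK293 cells (2,000 per well, medium with 10% dialyzed FBS) attached for 4-5 hr at 37C, then received compound and stood overnight at 37C, 5% CO2. Blue fluorescence was read at Ex/Em 405/460 nm and expressed relative to triamterene.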

[8] = qHTS assay to test for compound auto fluorescence at 590 nm (red) in HEK293 cells (AID 720679); further: potency means the concentration at half of the fitted maximal effect
In short: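 HEK293 cells (2,000/well, medium with 10% dialyzed FBS) attached for 4-5 hr at 37C, received 23 nL compound and were incubated overnight at 37C, 5% CO2. Red fluorescence was then read at 540/590nm Ex/Em, referenced to Rose Bengal sodium.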

[9] = qHTS assay for small molecule disruptors of the mitochondrial membrane potential (AID 720635); further: potency means the concentration at half of the fitted maximal effect
In short: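 Mitochondrial membrane potential tracked with Mito-MPS dye, red aggregates (ex 540/em 590 nm) against green monomers (ex 490/em 535 nm). Compound treatment 1 hr at 37C, dye 30 min in HepG2.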

[10] = qHTS assay to test for compound auto fluorescence at 590 nm (red) in HepG2 cells (AID 720674)
In short: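 Red autofluorescence (Ex/Em 540/590 nm, Rose Bengal sodium equivalents) was measured in HepG2 cells, 2,000 per well in MEM plus 10% FBS, plated overnight at 37 C. Readings were taken 1 hr after adding 23 nL compound or DMSO, at 37 C and 5% CO2.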
Tags describe the fitted curve by direction and shape or compound fluorescence and quenching.

Row | Compound | Potency [1] | Potency [2] | Potency [3] | Potency [4] | Potency [5] | Potency [6] | Potency [7] | Potency [8] | Potency [9] | Potency [10] | fluorescence, relative to Rose Bengal [10] | fluorescence, % of fluorescein control [6] | fluorescence, % of fluorescent control [8]
1 | CCN=c1cc2oc3cc(NCC)c(C)cc3c(-c3ccccc3C(=O)OCC)c-2cc1C | 48.4 µM (active) | inactive | 60.9 µM (active) and 15.4 µM (active) | 9.65 µM (active) and 6.86 µM (active) | inactive | 39.8 µM (active) and 35.5 µM (active) | inactive | 4.47 µM [fluorescent] (active) and 6.31 µM [fluorescent] (active) | – | – | – | – | –
2 | S=P(N1CC1)(N1CC1)N1CC1 | 14.4 µM (active) | inactive | inactive | inactive | inactive | inactive | inactive | inactive | inactive | – | – | – | –
3 | CC(=O)Oc1ccc(C2(c3ccc(OC(C)=O)cc3)Oc3ccccc3NC2=O)cc1 | 2.37 µM (active) | inactive | inactive | inactive | inactive | inactive | – | inactive | – | inactive | – | – | –
4 | CC1CCCNC1 (centres undefined) | inactive | inactive | inactive | inactive | inactive | inactive | – | inactive | – | inactive | – | – | –
5 | CC(C)N=C(N)/N=C(\N)Nc1ccc(Cl)cc1 | inactive | inactive | inactive | inactive | inactive | – | – | – | – | – | 0.432% [at 18.6 µM] | -0.0393% [at 18.6 µM] | -0.126% [at 18.6 µM]
6 | C/C=C/C(=O)Oc1c(CCCCCC(C)C)cc([N+](=O)[O-])cc1[N+](=O)[O-] | 0.864 µM (active) | inactive | 15.4 µM (active) | 19.3 µM (active) | 3.06 µM (active) | – | inactive | inactive | 109 nM (active) | inactive | – | – | –
7 | C1CC(COCC2CO2)CCC1COCC1CO1 (centres undefined) | inactive | inactive | inactive | inactive | inactive | – | inactive | inactive | – | – | – | – | –
8 | O=C1OC(=O)c2cccc3cccc1c23 | inactive | inactive | inactive | inactive | inactive | inactive | inactive | inactive | 2760 nM (active) | inactive | – | – | –
9 | O=C(O)CC(=O)O | inactive | inactive | inactive | inactive | inactive | inactive | inactive | inactive | – | inactive | – | – | –
10 | O=C(Nc1ccc(Cl)cc1)Nc1ccc(Cl)c(C(F)(F)F)c1 | 16.8 µM (active) | inactive | 26.6 µM (active) | 13.3 µM (active) | 1.5 µM (active) | inactive | inactive | inactive | 596 nM (active) | inactive | – | – | –
11 | N[C@@H](CSSC[C@H](N)C(=O)O)C(=O)O | inactive | inactive | inactive | inactive | inactive | inactive | – | inactive | – | inactive | – | – | –
12 | CC1=C(/C=C/C(C)=C/C=C/C(C)=C/C(=O)Nc2ccc(O)cc2)C(C)(C)CCC1 | 29.8 µM (active) | inactive | 29.8 µM (active) and 62.7 µM (active) | 23.7 µM (active) and 28 µM (active) | inactive | inactive | inactive | inactive | 3.35 µM (active) and 2.8 µM (active) | – | – | – | –
13 | Cc1cccc(Br)c1 | inactive | inactive | inactive | inactive | inactive | inactive | – | – | inactive | inactive | – | – | –
14 | NC(=O)c1ccccc1N | inactive | inactive | inactive | inactive | inactive | inactive | inactive | inactive | inactive | inactive | – | – | –
15 | CCc1cccc(C)c1 | inactive | inactive | inactive | inactive | inactive | inactive | inactive | – | – | inactive | – | – | –
16 | Cc1cn[nH]c1 | inactive | inactive | inactive | inactive | inactive | inactive | – | – | – | inactive | – | – | –
17 | C=CC(C)(CCC=C(C)C)OC(=O)/C=C/c1ccccc1 (centres undefined) | inactive | inactive | inactive | inactive | inactive | inactive | inactive | inactive | – | inactive | – | – | –
18 | CCCCCCCCCCCCCCCC | inactive | inactive | inactive | inactive | inactive | – | – | inactive | inactive | inactive | – | – | –
19 | CCNc1nc(NC(C)CC)nc(OC)n1 (centres undefined) | inactive | inactive | inactive | inactive | inactive | inactive | inactive | inactive | inactive | – | – | – | –
20 | CCCCCCCC/C=C\CCCCCCCC(=O)OCCOC(=O)CCCCCCC/C=C\CCCCCCCC | inactive | inactive | inactive | inactive | inactive | inactive | inactive | – | 79800 nM (active) | inactive | – | – | –
21 | CCC(=O)OCCc1ccccc1 | inactive | inactive | inactive | inactive | inactive | inactive | inactive | inactive | inactive | inactive | – | – | –
22 | CCCCCCCCCCCC(=O)N(CC)CC | inactive | inactive | inactive | inactive | inactive | inactive | – | inactive | – | inactive | – | – | –
